log2 fold change data for 36 targets are collected here from the supplement of paper PMC10849652.

Of roughly 7,900 targets only a part is listed; those with a hit were picked by preference. About 0.6% of all pairs of compound and target were hits.

UniProt O00748, sequence (O00748 whole entry, looked up): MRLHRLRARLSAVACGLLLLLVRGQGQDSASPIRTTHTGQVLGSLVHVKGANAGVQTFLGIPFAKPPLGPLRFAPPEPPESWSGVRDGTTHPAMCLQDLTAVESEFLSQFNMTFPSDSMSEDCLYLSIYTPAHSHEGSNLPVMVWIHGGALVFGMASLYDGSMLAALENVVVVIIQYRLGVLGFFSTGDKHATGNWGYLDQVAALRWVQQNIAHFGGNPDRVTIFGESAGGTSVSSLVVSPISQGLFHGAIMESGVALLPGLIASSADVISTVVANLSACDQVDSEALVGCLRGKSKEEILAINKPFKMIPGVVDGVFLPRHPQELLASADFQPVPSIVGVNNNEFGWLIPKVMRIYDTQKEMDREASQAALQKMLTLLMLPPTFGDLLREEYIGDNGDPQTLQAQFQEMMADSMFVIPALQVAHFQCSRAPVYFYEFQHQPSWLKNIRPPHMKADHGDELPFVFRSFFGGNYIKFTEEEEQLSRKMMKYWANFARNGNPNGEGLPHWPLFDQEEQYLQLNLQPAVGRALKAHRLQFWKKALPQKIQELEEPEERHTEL
UniProt Q9UIV1, sequence (Q9UIV1 whole entry, looked up): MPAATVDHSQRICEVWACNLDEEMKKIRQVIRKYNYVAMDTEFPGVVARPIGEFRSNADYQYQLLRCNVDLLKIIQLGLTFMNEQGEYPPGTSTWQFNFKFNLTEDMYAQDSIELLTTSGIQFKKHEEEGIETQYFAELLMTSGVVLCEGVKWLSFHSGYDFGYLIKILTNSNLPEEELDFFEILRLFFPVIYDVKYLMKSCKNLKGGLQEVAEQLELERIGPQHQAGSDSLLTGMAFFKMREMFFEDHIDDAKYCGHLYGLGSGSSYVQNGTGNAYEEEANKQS
UniProt Q9Y5P4, sequence (Q9Y5P4 whole entry, looked up): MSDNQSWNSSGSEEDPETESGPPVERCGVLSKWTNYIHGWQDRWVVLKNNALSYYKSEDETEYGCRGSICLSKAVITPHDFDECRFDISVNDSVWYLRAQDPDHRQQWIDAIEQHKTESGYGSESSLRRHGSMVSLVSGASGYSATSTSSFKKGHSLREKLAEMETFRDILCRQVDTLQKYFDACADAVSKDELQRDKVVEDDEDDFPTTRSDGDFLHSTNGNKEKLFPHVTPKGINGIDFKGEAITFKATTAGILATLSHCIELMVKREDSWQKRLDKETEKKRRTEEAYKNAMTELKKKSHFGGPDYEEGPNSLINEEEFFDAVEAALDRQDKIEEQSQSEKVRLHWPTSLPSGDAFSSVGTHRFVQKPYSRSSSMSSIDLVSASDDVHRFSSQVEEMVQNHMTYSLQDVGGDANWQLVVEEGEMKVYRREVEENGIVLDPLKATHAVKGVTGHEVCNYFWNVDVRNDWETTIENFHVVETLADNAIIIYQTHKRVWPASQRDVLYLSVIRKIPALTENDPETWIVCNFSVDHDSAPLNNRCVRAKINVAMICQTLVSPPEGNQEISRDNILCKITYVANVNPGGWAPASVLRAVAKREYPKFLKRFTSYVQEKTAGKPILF
UniProt O75153, sequence (O75153 whole entry, looked up): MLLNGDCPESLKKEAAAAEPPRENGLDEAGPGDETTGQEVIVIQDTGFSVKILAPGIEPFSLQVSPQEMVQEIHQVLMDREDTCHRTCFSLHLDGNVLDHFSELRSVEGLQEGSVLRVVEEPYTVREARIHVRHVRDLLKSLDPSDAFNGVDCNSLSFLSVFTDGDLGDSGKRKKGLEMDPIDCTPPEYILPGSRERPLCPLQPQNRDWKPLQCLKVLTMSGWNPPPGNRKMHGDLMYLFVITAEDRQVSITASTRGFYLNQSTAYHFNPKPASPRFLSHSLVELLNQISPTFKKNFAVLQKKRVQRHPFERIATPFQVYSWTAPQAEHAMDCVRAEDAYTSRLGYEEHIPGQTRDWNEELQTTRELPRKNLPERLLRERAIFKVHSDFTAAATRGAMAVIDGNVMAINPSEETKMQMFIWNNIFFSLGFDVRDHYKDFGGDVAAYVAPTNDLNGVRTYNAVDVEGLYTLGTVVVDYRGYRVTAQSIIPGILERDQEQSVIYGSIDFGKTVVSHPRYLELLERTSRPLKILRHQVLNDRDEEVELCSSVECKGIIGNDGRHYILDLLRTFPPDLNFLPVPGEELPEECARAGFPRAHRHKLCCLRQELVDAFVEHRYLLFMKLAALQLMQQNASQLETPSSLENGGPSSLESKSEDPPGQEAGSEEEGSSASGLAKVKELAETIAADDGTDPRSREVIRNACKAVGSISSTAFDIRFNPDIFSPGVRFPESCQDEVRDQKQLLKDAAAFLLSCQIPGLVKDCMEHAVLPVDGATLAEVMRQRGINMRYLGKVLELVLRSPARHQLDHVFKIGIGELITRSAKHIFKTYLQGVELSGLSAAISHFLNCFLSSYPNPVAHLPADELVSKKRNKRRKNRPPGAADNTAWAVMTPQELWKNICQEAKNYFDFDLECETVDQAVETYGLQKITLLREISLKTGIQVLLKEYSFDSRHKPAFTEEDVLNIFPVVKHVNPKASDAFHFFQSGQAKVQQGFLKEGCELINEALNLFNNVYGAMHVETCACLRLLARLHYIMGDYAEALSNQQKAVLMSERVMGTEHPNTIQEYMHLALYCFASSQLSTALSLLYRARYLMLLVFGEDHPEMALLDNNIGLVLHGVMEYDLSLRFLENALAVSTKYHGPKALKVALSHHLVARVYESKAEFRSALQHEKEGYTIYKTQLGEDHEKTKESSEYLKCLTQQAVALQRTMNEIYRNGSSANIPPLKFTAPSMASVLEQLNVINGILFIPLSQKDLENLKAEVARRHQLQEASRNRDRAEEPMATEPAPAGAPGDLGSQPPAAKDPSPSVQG
UniProt P00915, sequence (P00915 whole entry, looked up): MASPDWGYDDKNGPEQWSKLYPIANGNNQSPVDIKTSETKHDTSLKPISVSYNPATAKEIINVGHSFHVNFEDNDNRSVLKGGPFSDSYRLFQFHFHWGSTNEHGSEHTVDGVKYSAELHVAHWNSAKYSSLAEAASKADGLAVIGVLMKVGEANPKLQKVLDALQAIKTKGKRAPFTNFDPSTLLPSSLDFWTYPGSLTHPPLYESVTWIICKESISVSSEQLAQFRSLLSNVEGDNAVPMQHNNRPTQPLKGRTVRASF
UniProt Q14839, sequence (Q14839 whole entry, looked up): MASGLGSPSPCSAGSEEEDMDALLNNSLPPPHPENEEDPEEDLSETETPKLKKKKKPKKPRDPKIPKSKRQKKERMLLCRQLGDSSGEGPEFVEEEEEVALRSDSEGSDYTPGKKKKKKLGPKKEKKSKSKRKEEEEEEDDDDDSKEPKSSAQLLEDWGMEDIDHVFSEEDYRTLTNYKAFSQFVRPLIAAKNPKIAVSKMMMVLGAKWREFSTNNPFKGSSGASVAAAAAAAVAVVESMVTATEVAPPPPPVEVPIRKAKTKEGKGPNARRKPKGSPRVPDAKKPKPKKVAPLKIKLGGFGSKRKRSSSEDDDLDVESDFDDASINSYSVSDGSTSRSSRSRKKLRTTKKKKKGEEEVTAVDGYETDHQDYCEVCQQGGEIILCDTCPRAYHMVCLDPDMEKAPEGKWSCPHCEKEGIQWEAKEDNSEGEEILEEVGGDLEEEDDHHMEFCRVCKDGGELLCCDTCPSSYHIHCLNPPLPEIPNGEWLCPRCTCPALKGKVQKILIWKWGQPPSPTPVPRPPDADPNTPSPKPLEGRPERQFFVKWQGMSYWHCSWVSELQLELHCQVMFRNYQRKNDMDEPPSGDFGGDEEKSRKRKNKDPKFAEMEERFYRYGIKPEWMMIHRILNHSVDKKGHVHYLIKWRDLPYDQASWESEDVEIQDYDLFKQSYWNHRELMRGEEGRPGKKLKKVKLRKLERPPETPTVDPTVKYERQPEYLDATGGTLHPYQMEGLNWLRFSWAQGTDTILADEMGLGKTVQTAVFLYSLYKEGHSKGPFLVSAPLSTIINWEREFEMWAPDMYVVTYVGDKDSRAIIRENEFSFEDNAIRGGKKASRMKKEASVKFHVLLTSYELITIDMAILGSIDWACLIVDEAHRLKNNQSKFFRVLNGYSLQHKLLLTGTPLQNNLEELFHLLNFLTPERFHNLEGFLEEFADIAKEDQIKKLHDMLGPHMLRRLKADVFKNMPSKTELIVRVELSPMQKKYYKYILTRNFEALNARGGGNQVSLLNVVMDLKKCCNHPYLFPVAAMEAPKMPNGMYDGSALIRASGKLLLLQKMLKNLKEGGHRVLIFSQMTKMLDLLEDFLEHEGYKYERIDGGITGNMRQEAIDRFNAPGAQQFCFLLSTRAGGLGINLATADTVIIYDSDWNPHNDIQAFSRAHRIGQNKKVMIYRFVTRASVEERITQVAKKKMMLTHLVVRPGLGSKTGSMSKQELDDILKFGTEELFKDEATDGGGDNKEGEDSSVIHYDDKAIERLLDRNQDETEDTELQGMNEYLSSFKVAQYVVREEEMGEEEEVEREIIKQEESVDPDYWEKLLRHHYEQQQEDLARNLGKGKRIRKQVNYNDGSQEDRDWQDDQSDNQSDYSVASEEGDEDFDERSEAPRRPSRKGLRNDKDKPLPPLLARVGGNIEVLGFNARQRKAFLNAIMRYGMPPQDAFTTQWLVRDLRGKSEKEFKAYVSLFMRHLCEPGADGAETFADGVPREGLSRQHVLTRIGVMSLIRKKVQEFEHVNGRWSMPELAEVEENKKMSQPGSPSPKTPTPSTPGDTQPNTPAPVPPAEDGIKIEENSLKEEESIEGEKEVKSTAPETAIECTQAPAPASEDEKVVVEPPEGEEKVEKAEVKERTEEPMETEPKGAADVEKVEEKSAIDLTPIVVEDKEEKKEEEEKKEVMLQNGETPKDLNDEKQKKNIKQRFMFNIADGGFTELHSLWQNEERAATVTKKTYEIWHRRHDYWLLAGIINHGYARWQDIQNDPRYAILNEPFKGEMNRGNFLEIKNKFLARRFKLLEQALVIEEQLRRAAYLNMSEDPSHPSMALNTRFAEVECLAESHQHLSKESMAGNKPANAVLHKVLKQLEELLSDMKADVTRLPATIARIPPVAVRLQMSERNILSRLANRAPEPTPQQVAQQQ
UniProt Q5JTJ3, sequence (Q5JTJ3 whole entry, looked up): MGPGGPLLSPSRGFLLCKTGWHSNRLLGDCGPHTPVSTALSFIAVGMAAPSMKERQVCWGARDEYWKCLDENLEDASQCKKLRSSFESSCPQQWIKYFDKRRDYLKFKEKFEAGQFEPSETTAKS

Compound in the first assay: CCN(CC)Cc1ccc2cc(COC(=O)Nc3ccc(C(=O)NO)cc3)ccc2c1 [givinostat]
Description: log2 fold change, soluble protein after heating vs DMSO (PISA); higher = thermal stabilisation; K562 cells, 10 uM, 30 min; active = over 0.2 and 3.5 SD of the protein, either way, in both replicates (recomputed). A digest of the protocol:
(§1)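 Soluble protein was quantified by TMTpro 16plex LC-MS/MS after channel sums were equalised. It was obtained as the supernatant after 21,000xg for 90 min from pooled aliquots of K562 cells (2×10^6 cells/mL, 10 μM compound, 30 min) heated for 3 min across 48°C-58°C and extracted in PBS with 0.5% NP-40 at 4°C. Thermal stability values are relative to control samples and come from duplicates. They are given as log2 fold changes.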
Consider CERT isoform 3 (UniProt Q9Y5P4), for which the log2 fold change is -0.027 (inactive).

CNOT7 (UniProt Q9UIV1): the log2 fold change was -0.026 (inactive).

As to CPT2 (UniProt P23786), the log2 fold change was 0.474 (inactive).

Take COA6 isoform 2 (UniProt Q5JTJ3): the log2 fold change is -0.02 (inactive).

Take COMMD2 (UniProt Q86X83): the log2 fold change is 0.11 (inactive).

In the case of CES2 isoform 4 (UniProt O00748), the log2 fold change is 0.021 (inactive).

As for CA1 (UniProt P00915), the log2 fold change is -0.021 (inactive).

With CHD4 isoform 2 (UniProt Q14839), the log2 fold change is 0.154 (inactive).

In the case of CD55 isoform 7 (UniProt P08174), the log2 fold change was 0 (inactive).

In the case of CLPTM1L (UniProt Q96KA5), the log2 fold change is 0.009 (inactive).

For the target CSE1L (UniProt P55060), the log2 fold change is 0.004 (inactive).

In the case of C4A (UniProt P0C0L4), the log2 fold change was 0.001 (inactive).

For CDK16 isoform 2 (UniProt Q00536), the log2 fold change was -0.043 (inactive).

With CLUH (UniProt O75153), the log2 fold change was 0.016 (inactive).

Compound in another assay: CCN(CCCOc1ccc2c(Nc3cc(CC(=O)Nc4cccc(F)c4)[nH]n3)ncnc2c1)CCOP(=O)(O)O [barasertib]
Described as above. The method in brief:
as §1
For the target CCNB1 (UniProt P14635), the log2 fold change was -0.007 (inactive).

As for CLSPN (UniProt Q9HAW4), the log2 fold change was 0.006 (inactive).

In the case of CDK6 (UniProt Q00534), the log2 fold change was -0.018 (inactive).

Turning to CCNK isoform 4 (UniProt O75909), the log2 fold change was -0.063 (inactive).

In the case of C16orf58 (UniProt Q96GQ5), the log2 fold change was -0.011 (inactive).

Consider CDC25B isoform 4 (UniProt P30305), for which the log2 fold change was -0.044 (inactive).

With CPQ (UniProt Q9Y646), the log2 fold change was -0.002 (inactive).

For the target CCDC57 (UniProt Q2TAC2), the log2 fold change was 0.015 (inactive).

On to C9orf72 (UniProt Q96LT7), for which the log2 fold change is 0.042 (inactive).

As for CASP3 (UniProt P42574), the log2 fold change is -0.005 (inactive).

Take CLASP2 isoform 3 (UniProt O75122): the log2 fold change is 0.066 (inactive).

CCM2 isoform 2 (UniProt Q9BSQ5): the log2 fold change is -0.061 (inactive).

Take CCDC9 (UniProt Q9Y3X0): the log2 fold change was 0.021 (inactive).

Take CETN2 (UniProt P41208): the log2 fold change was -0.013 (inactive).

In the case of CKB (UniProt P12277), the log2 fold change was -0.002 (inactive).

As for CKS1B (UniProt P61024), the log2 fold change is 0.029 (inactive).

For the target CDC42BPA isoform 6 (UniProt Q5VT25), the log2 fold change was 0.04 (inactive).

Take COX20 isoform 2 (UniProt Q5RI15): the log2 fold change was -0.03 (inactive).

For the target CHKA (UniProt P35790), the log2 fold change was 0.05 (inactive).

Consider CNOT1 (UniProt A5YKK6), for which the log2 fold change is 0.044 (inactive).

Regarding CHAMP1 (UniProt Q96JM3), the log2 fold change is 0.027 (inactive).

Consider CHERP (UniProt Q8IWX8), for which the log2 fold change is 0.055 (inactive).

In the case of CERT isoform 3 (UniProt Q9Y5P4), the log2 fold change is -0.002 (inactive).

Take CNOT7 (UniProt Q9UIV1): the log2 fold change was 0.004 (inactive).

Take CPT2 (UniProt P23786): the log2 fold change is 0.013 (inactive).

As to COA6 isoform 2 (UniProt Q5JTJ3), the log2 fold change is -0.042 (inactive).

In the case of COMMD2 (UniProt Q86X83), the log2 fold change was 0.053 (inactive).

Take CES2 isoform 4 (UniProt O00748): the log2 fold change is 0.022 (inactive).

For CA1 (UniProt P00915), the log2 fold change is 0.008 (inactive).

Turning to CHD4 isoform 2 (UniProt Q14839), the log2 fold change is 0.121 (inactive).

On to CD55 isoform 7 (UniProt P08174), for which the log2 fold change is -0.057 (inactive).

In the case of CLPTM1L (UniProt Q96KA5), the log2 fold change was 0.021 (inactive).

For CSE1L (UniProt P55060), the log2 fold change was 0.042 (inactive).

As to C4A (UniProt P0C0L4), the log2 fold change is 0.021 (inactive).

Turning to CDK16 isoform 2 (UniProt Q00536), the log2 fold change was -0.023 (inactive).

Turning to CLUH (UniProt O75153), the log2 fold change was 0.033 (inactive).
